Assay results reported in PubChem BioAssay AID488969 (Vanderbilt High Throughput Screening Facility, 2010).
The full ranking holds about 110,000 compounds; the median of “z-score” is about -0.1, and the highest 2% start at about 2. The sample holds the highest values, similar compounds and a random draw of the others, so the mix is not that of the screen. The source made the active and inactive calls.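 How the source made its calls: active means z-score in the third read window above 3 or below -3; inactive means the rest.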

These compounds were tested against Metabotropic glutamate receptor 8 (Rattus norvegicus) (UniProt P70579) (assay: mGluR8 Gi/Go-coupled signaling modulation – cell-based, rat, thallium flux, HTS, primary screen (AID 488969)). Details: HEK293 rat mGluR8, GIRK (G protein-gated inwardly rectifying potassium channel) thallium flux, FluoZin2; at 10 µM; stronger effect = higher value; submaximal glutamate (EC20) added with thallium.
Metabotropic glutamate receptor 8 (Rattus norvegicus), sequence (P70579 whole entry, looked up): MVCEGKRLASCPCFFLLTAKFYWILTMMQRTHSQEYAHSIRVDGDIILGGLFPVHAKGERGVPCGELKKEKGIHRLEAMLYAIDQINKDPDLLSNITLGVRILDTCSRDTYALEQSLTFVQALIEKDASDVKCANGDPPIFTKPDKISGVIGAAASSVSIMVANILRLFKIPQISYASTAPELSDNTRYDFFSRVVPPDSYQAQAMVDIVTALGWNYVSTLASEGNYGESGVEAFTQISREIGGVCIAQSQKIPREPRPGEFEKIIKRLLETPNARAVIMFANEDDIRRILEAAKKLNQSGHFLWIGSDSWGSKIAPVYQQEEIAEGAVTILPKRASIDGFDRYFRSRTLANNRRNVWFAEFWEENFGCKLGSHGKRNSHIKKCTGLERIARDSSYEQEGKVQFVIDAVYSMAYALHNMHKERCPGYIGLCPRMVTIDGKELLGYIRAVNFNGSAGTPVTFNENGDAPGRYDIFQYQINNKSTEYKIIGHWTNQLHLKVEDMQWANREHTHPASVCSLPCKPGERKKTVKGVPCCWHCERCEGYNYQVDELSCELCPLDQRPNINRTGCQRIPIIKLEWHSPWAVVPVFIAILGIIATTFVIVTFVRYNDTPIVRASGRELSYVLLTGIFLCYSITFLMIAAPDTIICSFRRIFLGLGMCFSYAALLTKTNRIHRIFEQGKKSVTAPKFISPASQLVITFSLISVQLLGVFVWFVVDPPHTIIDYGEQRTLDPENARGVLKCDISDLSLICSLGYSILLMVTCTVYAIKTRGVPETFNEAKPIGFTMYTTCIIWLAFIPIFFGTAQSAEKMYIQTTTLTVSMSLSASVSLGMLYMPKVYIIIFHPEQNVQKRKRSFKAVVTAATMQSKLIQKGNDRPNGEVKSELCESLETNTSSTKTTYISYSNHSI

In order of falling z-score:
1. O=C(OCC#CCSc1nnc(-c2ccncc2)o1)c1sc2ccccc2c1Cl  2.87
2. COc1ccccc1Nc1ccc(Nc2ccccc2OC)nn1  2.82
3. COc1cccc(C2=NN(C(=O)c3ccccc3)C(O)(C(F)(F)F)C2)c1 (stereo not drawn)  2.79
4. CCOC(=O)Cn1c(=O)oc2cc(S(=O)(=O)Nc3ccc(N(CC)CC)cc3C)ccc21  2.74
5. CN(C)CCNc1oc(-c2cccc(Cl)c2)nc1C#N  2.54
6. Cc1cccc(C(=O)NNC(=O)C(=O)NC(C)(C)C)c1  2.45
7. Cc1ccc(C)c(NC(=O)c2cc(-c3ccccc3)nn2-c2ccccc2)c1  2.08
8. CN(C)CCNc1oc(COc2ccc(-c3ccccc3)cc2)nc1C#N  2.06
9. CC(C)(C)NC(=O)C(=O)NNC(=O)c1ccccc1  1.57
10. CN(C)CCNc1oc(COc2ccc(Cl)cc2)nc1C#N  1.5
11. CN(C)CCCNc1oc(-c2ccc(Cl)cc2)nc1C#N  1.35
12. Cc1ccc(-c2nc3ccc(NS(=O)(=O)c4ccccc4)cc3[nH]2)o1  1.31
13. CCN(CC)CCCNc1oc(-c2cccc(Cl)c2)nc1C#N  1.31
14. Cc1ccc(NC(=O)c2cc(-c3ccccc3)nn2-c2ccccc2)cc1  1.28
15. O=C(Nc1nc2ccccc2s1)c1cc(-c2ccccc2)nn1-c1ccccc1  1.18
16. CCN1/C(=C2/OC(=S)N(C)C2=O)Sc2ccccc21  1.02
17. CCOC(=O)c1c(NC(=O)C2C3C=CC(CC3)C2C(=O)O)sc(C)c1C (stereo not drawn)  0.959
18. Cc1ccccc1NC(=O)NCC1CCCO1 (stereo not drawn)  0.73
19. O=C(COC(=O)[C@H](Cc1c[nH]c2ccccc12)NC(=O)c1ccc(Cl)cc1)Nc1ccc2c(c1)OCO2  0.558
20. Cc1ccc(NC(=O)c2cc(-c3ccccc3)nn2-c2ccccc2)c(Br)c1  0.496
21. CC(C)(C)c1ccc(C(=O)NNC(=O)C(=O)N2CCCCC2)cc1  0.478
22. Cc1ccc(N(CC(=O)N2CCOCC2)S(=O)(=O)c2ccccc2)cc1  0.464
23. N#CCC(=O)N/N=C1\CCCCC1C1CCCCC1 (stereo not drawn)  0.419
24. OC(CNCC1CCCO1)Cn1c2ccc(Cl)cc2c2cc(Cl)ccc21 (stereo not drawn)  0.381
25. COc1ccc(C(=O)N2N=C(c3cccc(OC)c3)CC2(O)C(F)(F)F)cc1 (stereo not drawn)  0.326
26. CCN(CC)c1ccc(NS(=O)(=O)c2ccc3c(c2)oc(=O)n3C)c(C)c1  0.308
27. CCc1nnc(NC(=O)c2cc(-c3ccccc3)nn2-c2ccccc2)s1  0.27
28. COc1ccc(NC(=O)Cn2c(=O)n(CC(=O)NCc3ccco3)c(=O)c3ccccc32)cc1  0.213
29. COc1ccc(-c2noc(-c3ccccc3C(=O)Nc3cccnc3)n2)cc1OC  0.205
30. N#C/C(=N\Nc1ccc(Cl)cc1)C(=N)N1CCCCC1  0.186
31. OC(CNCc1ccco1)Cn1c2ccc(Br)cc2c2cc(Br)ccc21 (stereo not drawn)  0.138
32. O=C1CCCc2c1[nH]c1ccc(CN3CCCCC3)cc21  0.129
33. Cc1nc(C)c(C(=O)N/N=C/c2cn(C)c3ccccc23)s1  0.0943
34. CC(C)N1CCC(=NNc2ccc(S(=O)(=O)N3CCOCC3)cc2[N+](=O)[O-])CC1  0.0912
35. CCC(C)NS(=O)(=O)c1ccc(NC(=O)c2ccc([N+](=O)[O-])cc2Cl)cc1 (stereo not drawn)  0.0866
36. CCOC(=O)c1c(N)sc2c1CCC(CC)C2 (stereo not drawn)  0.0842
37. O=C(C[n+]1cc(-c2ccc(Cl)c(Cl)c2)n2c1CCC2)OCc1ccccc1  0.0701
38. O=C(COc1ccccc1)N1CCN(S(=O)(=O)Cc2ccccc2)CC1  0.0406
39. CC1(C)Cc2[nH]c(=O)c(C#N)cc2CS1  0.0257
40. CCCCNS(=O)(=O)c1ccc2c(c1)oc(=O)n2CC(=O)OCC  0.0209
41. COc1cccc(C(=O)N2N=C(c3cccc(OC)c3)CC2(O)C(F)(F)F)c1 (stereo not drawn)  0.00352
42. Cc1ccc2[nH]c(=O)c(C(c3nnnn3C(C)(C)C)N3CCN(C(=O)c4ccco4)CC3)cc2c1 (stereo not drawn)  -0.0115
43. Cc1cccc(C(=O)NNC(=O)c2ccccc2)c1  -0.0133
44. C=CCN1C(=O)C2C(C(=O)NC3CCCCC3)C3C=CC2(O3)C1C(=O)NC1CCCC1 (stereo not drawn)  -0.014
45. CC(C)C(=O)Nc1ccnc(-c2cccnc2)n1  -0.0191
46. CSc1nnc(Nc2ccccc2C)s1  -0.0316
47. CCCCn1c(S(=O)(=O)O)nc2ccccc21  -0.0451
48. O=C(Nc1ccc(OC(F)(F)F)cc1)c1n[nH]c(Cn2cncn2)n1  -0.0524
49. CCOC(=O)c1nn(-c2ccccc2)c(=O)cc1SC(C)C  -0.0576
50. Cc1cc(=O)[nH]c(-n2nc(C)c(Oc3ccccc3O)c2C)n1  -0.0623
51. COC(=O)NNC(=O)c1cccc(C)c1  -0.067
52. CCc1ccccc1NC(=S)NCc1ccc2c(c1)OCO2  -0.0875
53. O=C(OCC#CCSc1nnc(-c2ccncc2)o1)c1cccs1  -0.0957
54. CCOC(=O)c1nn(-c2ccc(F)cc2)c2nc(Nc3ccccc3)cc(=O)n12  -0.123
55. COc1ccc(OC)c(Nc2ccc(Nc3cc(OC)ccc3OC)nn2)c1  -0.125
56. C/C(N)=C(/C#N)C(=O)CSc1nnc(Nc2ccccc2C)s1  -0.126
57. CCc1cc2c(N[C@@H](Cc3c[nH]c4ccccc34)C(=O)O)ncnc2s1  -0.16
58. CCn1c(SCc2ccc(Cl)cc2Cl)nc2nc3c(cc2c1=O)CCCC3  -0.163
59. N#CCc1ccc(C(=O)c2ccccc2)s1  -0.167
60. CC1CCCCC1NC(=O)COn1nnc2ccc(Cl)cc21 (stereo not drawn)  -0.171
61. CCOC(=O)Cn1c(=O)oc2cc(S(=O)(=O)NCCc3ccc(C)cc3)ccc21  -0.171
62. COc1ccc(/C=N/NC(=O)CSc2nnc(CCCc3ccc(OC)c(C)c3)o2)cc1  -0.18
63. COc1nccnc1NS(=O)(=O)c1ccc(N=Cc2c(C)[nH]n(-c3ccccc3)c2=O)cc1  -0.188
64. NC(=O)C(c1ncc(C(F)(F)F)cc1Cl)c1c(Cl)cccc1Cl (stereo not drawn)  -0.197
65. CCOC(=O)N1CCC(N2C(=O)c3cc(C(=O)NC4CCCCC4)ccc3C2O)CC1 (stereo not drawn)  -0.198
66. Cc1ccc(OCCNC(=O)/C=C/c2ccccc2)cc1C  -0.203
67. COC(=O)C1CCN(S(C)(=O)=O)CC1  -0.211
68. Cc1ccc(S(=O)(=O)N(C)C)cc1NC(=O)CCNC(=O)c1ccccc1Cl  -0.212
69. CCN(CC)CCCNc1oc(-c2ccc(OC)c(OC)c2)nc1C#N  -0.222
70. CCOC(=O)Cn1c(=O)oc2cc(S(=O)(=O)Nc3c(C)cc(C)cc3C)ccc21  -0.223
71. C=CCOn1c(=O)c(-c2ccc(OC)c(OC)c2)[n+]([O-])c2ccccc21  -0.224
72. CCC(C)Cn1c(S(=O)(=O)O)nc2ccccc21 (stereo not drawn)  -0.238
73. Cc1cccc(C(=O)Nc2nnc(SCC(=O)Nc3ccc4c(c3)oc3ccccc34)s2)c1  -0.242
74. CC(C)OC(=O)c1cc2c(ccn2C)n1CC(=O)N(Cc1ccccc1)c1ccccc1  -0.243
75. CCOCCc1nnc(NC(=O)c2cccc(F)c2)s1  -0.243
76. CCOC(=O)c1c(NC(=O)C2C3CCC(O3)C2C(=O)O)sc(C)c1-c1ccc(C)cc1 (stereo not drawn)  -0.26
77. CN(CC(=O)Nn1cnnc1)S(=O)(=O)c1ccccc1  -0.262
78. CCOc1c2ccc(C(=O)NCc3ccc4c(c3)OCO4)cc2nn1CCOC  -0.276
79. CN(C)c1ccc(NC(=O)c2ccc([N+](=O)[O-])cc2Cl)cc1  -0.282
80. CN(CC(=O)Nc1ccncc1)S(=O)(=O)c1ccc(Br)cc1  -0.284
81. O=C(C[n+]1cc(-c2ccccc2)n2c1CCC2)N1c2ccccc2Sc2ccccc21  -0.288
82. COC(=O)C(C)Sc1nnc(-c2ccncc2)o1 (stereo not drawn)  -0.297
83. CCOC(=O)N1CCC(N2C(=O)c3ccc(C(=O)NCc4ccco4)cc3C2=O)CC1  -0.36
84. COc1ccccc1Nc1nnc(C)c(=O)[nH]1  -0.361
85. Cc1sc(NC(=O)C2C3CCC(O3)C2C(=O)O)c(C(=O)OC(C)C)c1-c1ccc(Cl)cc1 (stereo not drawn)  -0.429
86. COc1ccc(CCNc2oc(COc3ccccc3)nc2C#N)cc1  -0.509
87. Cc1noc(C)c1C(=O)N1CCN(C(=O)c2sc3cc(Cl)ccc3c2Cl)CC1  -0.676
88. O=C(OCC#CCSc1nnc(-c2ccccc2)o1)c1cccs1  -0.745
89. O=C(CN(Cc1ccccc1)C1=NCCS1)c1ccccc1  -0.754
90. O=Cc1cn(CC(=O)N2CCOCC2)c2ccccc12  -0.773
91. CN(C)CCCNc1oc(-c2cccc(Cl)c2)nc1C#N  -0.825
92. O=S(=O)(Nc1ccc2nc(-c3ccc(Br)o3)[nH]c2c1)c1ccccc1  -0.849
93. O=C(Nc1ccc2nc(-c3ccc(Br)o3)[nH]c2c1)c1cccs1  -0.969
94. CC(C)Sc1nc2c(c(=O)n1-c1ccc(F)cc1)SCC2  -0.98
95. CC(C)CC(=O)N1CCN(S(=O)(=O)c2ccc3ccccc3c2)CC1  -1.99

CCCSc1nnc(Nc2ccccc2C)s1 was tested, and the z-score was 4.96 (active).
In the case of O=C(C[n+]1cc(-c2ccccc2)n2c1CCC2)OCc1ccccc1, the z-score is reported as 5.17 (active).
CCOC(=O)Cn1c(=O)oc2cc(S(=O)(=O)NCCCc3ccccc3)ccc21 was tested, and the z-score was 3.36 (active).
O=S(=O)(Nc1ccc2nc(C(F)(F)F)[nH]c2c1)c1ccccc1 was tested, and the z-score was 4.74 (active).
For CC(C)CCn1c(S(=O)(=O)O)nc2ccccc21, the z-score was 3.16 (active).
CC(=O)c1sc(NC(=O)c2cc(-c3ccccc3)nn2-c2ccccc2)nc1C was tested, and the z-score was 3 (active).
CCCCN(CCCC)S(=O)(=O)c1ccc(NC(=O)c2ccc([N+](=O)[O-])cc2Cl)cc1 was tested, and the z-score was 3.01 (active).
For CN(CC(=O)Nn1cnnc1)S(=O)(=O)c1ccc(Br)cc1, the z-score was 4.35 (active).
Cc1ccc(-c2c(C)sc(NC(=O)C3C4CCC(O4)C3C(=O)O)c2C(=O)OC(C)C)cc1 (stereo not drawn) was tested, and the z-score was 4.99 (active).
With CCOC(=O)c1c(NC(=O)C2C3C=CC(C3)C2C(=O)O)sc2c1CCC(CC)C2 (stereo not drawn) the z-score was 3.71 (active).
With CC(C)(C)NC(=O)C(=O)NNC(=O)c1ccc(C(C)(C)C)cc1 the z-score was 5.3 (active).
OC(CNCC1CCCO1)Cn1c2ccc(Br)cc2c2cc(Br)ccc21 (stereo not drawn) was tested, and the z-score was 3.72 (active).
With COc1ccc(-c2nc(C#N)c(NCCCN(C)C)o2)cc1OC the z-score was 11.2 (active).
